We go through 44 compounds from PMC4336329 (PLoS ONE, 2015).

The structures appear in SMILES notation. About 14,000 (4.5%) of roughly 310,000 compounds showed an effect of 50% or more. The effect is printed as a negative number. Shown is part of a subset that was picked to be rich in strong results.
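Also: peak tail current of the secondary pulse compared with the same well before compound.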

Sequence of human ether-à-go-go-related gene (hERG) potassium channel (Q12809 whole entry, looked up): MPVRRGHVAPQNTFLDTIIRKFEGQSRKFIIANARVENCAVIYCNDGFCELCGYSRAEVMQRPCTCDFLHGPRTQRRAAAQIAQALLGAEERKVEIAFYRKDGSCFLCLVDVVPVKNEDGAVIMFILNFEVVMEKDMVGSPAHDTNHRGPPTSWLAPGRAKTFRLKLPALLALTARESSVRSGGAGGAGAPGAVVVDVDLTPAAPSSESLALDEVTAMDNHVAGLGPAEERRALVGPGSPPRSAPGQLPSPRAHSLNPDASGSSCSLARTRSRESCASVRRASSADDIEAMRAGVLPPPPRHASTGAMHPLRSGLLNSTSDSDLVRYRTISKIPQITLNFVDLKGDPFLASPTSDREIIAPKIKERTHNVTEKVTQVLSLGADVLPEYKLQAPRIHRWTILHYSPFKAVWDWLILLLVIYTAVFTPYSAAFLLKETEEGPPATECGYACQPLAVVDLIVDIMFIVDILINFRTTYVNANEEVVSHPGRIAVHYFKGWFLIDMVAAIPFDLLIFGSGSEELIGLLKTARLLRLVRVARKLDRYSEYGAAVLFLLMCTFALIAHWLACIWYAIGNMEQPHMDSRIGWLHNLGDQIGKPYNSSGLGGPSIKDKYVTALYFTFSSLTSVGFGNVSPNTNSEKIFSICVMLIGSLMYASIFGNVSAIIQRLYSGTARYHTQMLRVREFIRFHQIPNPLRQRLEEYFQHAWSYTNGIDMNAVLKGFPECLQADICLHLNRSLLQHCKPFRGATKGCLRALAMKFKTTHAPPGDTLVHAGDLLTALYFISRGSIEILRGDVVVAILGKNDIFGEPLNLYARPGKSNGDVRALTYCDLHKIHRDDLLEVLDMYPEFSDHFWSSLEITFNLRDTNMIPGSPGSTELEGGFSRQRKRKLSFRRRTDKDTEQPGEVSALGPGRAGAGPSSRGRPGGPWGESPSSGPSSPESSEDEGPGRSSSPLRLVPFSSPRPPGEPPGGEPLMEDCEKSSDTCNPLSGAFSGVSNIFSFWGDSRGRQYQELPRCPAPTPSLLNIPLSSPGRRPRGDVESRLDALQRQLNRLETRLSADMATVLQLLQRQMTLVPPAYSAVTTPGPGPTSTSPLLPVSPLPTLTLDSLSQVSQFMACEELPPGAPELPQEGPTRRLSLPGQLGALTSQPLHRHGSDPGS

This experiment has as its target human ether-à-go-go-related gene (hERG) potassium channel (human, UniProt Q12809). In words: primary screen, population patch clamp on CHO cells stably expressing hERG; higher = less effect of the substance.
`COc1cc(C2C(C#N)=C(N)N(c3cccnc3)C3=C2C(=O)CCC3)ccc1O` (centres unmarked): the “hERG current change (%, negative = inhibition) at 10uM” value was found to be -12%.
Take `COC(=O)[C@@H]1CCCN1Cc1c(C(=O)N2CCOCC2)nc2c(C)cccn12`: the “hERG current change (%, negative = inhibition) at 10uM” value is reported as 24.1%.
In the case of `OCC1(Cc2ccccc2)CCCN(Cc2ccn[nH]2)C1` (centres unmarked), the “hERG current change (%, negative = inhibition) at 10uM” value was determined as -11.8%.
In the case of `Cn1c(SCc2c(Cl)cccc2Cl)nnc1-c1ccc2nonc2c1`, the “hERG current change (%, negative = inhibition) at 10uM” value is listed as -55.1%.
To `OCCNCCCOc1cc(Cl)ccc1Cl` belongs -14.4%; to `Cc1ccc(S(=O)(=O)N2CCCC(CCC(=O)NCc3ccccc3F)C2)s1` (centres unmarked), -50.7%; to `CCOC(=O)C1CCCN(C(=O)c2ccc(CS(=O)(=O)c3ccc(C)cc3)o2)C1` (centres unmarked), -20.4%.
On to `C=CCn1c(Cc2cccs2)nnc1SCC(=O)NCc1ccco1`, for which the “hERG current change (%, negative = inhibition) at 10uM” value came to -1.47%.
Consider `O=C(C[n+]1ccccc1)N/N=C/c1cccs1.[Cl-]`, for which the “hERG current change (%, negative = inhibition) at 10uM” value is given as 12%.
As for `COc1ccc(NC(=O)C/C(C)=N/NC(=O)c2ccncc2)c([N+](=O)[O-])c1`, the “hERG current change (%, negative = inhibition) at 10uM” value is given as -59.8%.
For the compound `Cc1noc(C)c1C(=O)N1CCN(C(=O)c2sc3cc(Cl)ccc3c2Cl)CC1`, the “hERG current change (%, negative = inhibition) at 10uM” value was -47.4%.
As for `COc1ccc(-n2c3c(cc(C#N)c2=O)C(=O)CCC3)cc1`, the “hERG current change (%, negative = inhibition) at 10uM” value was 29.1%.
Turning to `CCN(Cc1ccccc1)S(=O)(=O)c1ccc2c(c1)NC(=O)CS2`, the “hERG current change (%, negative = inhibition) at 10uM” value is -44.5%.
Next, `O=C(Cn1nnc2ccccc21)c1ccc(Cl)cc1`: -4.9%.
Turning to `O=C(NCCC(=O)N(Cc1ccco1)Cc1cccs1)c1ccc(Br)cc1`, the “hERG current change (%, negative = inhibition) at 10uM” value was -58.7%.
For `COc1ccccc1C(=O)CSc1nccn1C`, the “hERG current change (%, negative = inhibition) at 10uM” value is -11.1%.
For `COC(=O)C1=NN(c2ccc(C)cc2)C2(S1)SC(C(C)=O)=C(C)N2c1ccccc1` (centres unmarked), the “hERG current change (%, negative = inhibition) at 10uM” value is listed as -10%.
On to `O=C(O)CCn1c(=S)oc2ccccc21`, for which the “hERG current change (%, negative = inhibition) at 10uM” value is -0.618%.
Consider `CS(=O)(=O)c1ccc(C(=O)NCC2(N3CCCCC3)CCCCC2)cc1`, for which the “hERG current change (%, negative = inhibition) at 10uM” value came out at -11%.
On to `C/C(CC(=O)Nc1ccc2c(c1)OCCO2)=N\NC(=O)Cc1ccccc1`, for which the “hERG current change (%, negative = inhibition) at 10uM” value is on record as -9.4%.
With `O=C(Cn1nc(Cc2cccnc2)c2ccccc2c1=O)NCC1COc2ccccc2O1` (centres unmarked), the “hERG current change (%, negative = inhibition) at 10uM” value was -57.4%.
Take `COc1ccc(NC(C)=O)cc1NC(=O)CN1CCN(CC(=O)Nc2ccccc2Cl)CC1`: the “hERG current change (%, negative = inhibition) at 10uM” value is listed as -53.3%.
Regarding `CCNc1nc(NCC)n2c(SCC(=O)Nc3ccccc3Cl)nnc2n1`, the “hERG current change (%, negative = inhibition) at 10uM” value is 11%.
With `CCc1nnc(NC(=O)CSc2ncc(-c3ccccc3)n2CC)s1`, the “hERG current change (%, negative = inhibition) at 10uM” value was -17.9%.
For the compound `COc1cccc(CNC(=O)COC(=O)c2cc(Br)c(Br)s2)c1`, the “hERG current change (%, negative = inhibition) at 10uM” value is reported as 14.8%.
To `COc1ccc(C(=O)/C=C/c2cn(CC(O)CN3CCOCC3)c3ccccc23)cc1` (centres unmarked) belongs 3.55%.
With `CC(Cc1ccsc1)NCc1cn[nH]c1-c1ccc(F)cc1F` (centres unmarked), the “hERG current change (%, negative = inhibition) at 10uM” value is listed as -66.3%.
Consider `O=C(c1sc2cc(Cl)ccc2c1Cl)N1CCN(CCc2ccccn2)CC1`, for which the “hERG current change (%, negative = inhibition) at 10uM” value is given as -69.6%.
As to `CN1CCN(/N=C/c2nc(-c3ccccc3Cl)n3ccccc23)CC1`, the “hERG current change (%, negative = inhibition) at 10uM” value is -34.1%.
Turning to `Cc1ccc(NC2CCCN(C(=O)c3cnc4ccccn4c3=O)C2)cc1C` (centres unmarked), the “hERG current change (%, negative = inhibition) at 10uM” value was -3.33%.
In the case of `COc1cc(OC)cc(C(=O)NNC(=S)NC(=O)c2cccnc2)c1`, the “hERG current change (%, negative = inhibition) at 10uM” value is recorded as 14.4%.
Consider `CN1CCc2c(sc(NC(=O)c3ccc(C(=O)c4ccccc4)cc3)c2C(N)=O)C1.Cl`, for which the “hERG current change (%, negative = inhibition) at 10uM” value was 11.5%.
Next, `Cn1ccnc1SCCNC(=O)C1CCC(=O)N(Cc2ccc(Cl)cc2)C1` (centres unmarked): -3.3%; `COc1cccc(CC(=O)N2CCC(n3nccc3NC(=O)C3CC3)CC2)c1`: 32%; `Cc1ccc(CN2CCN(/N=C/c3cccnc3)CC2)c(C)c1`: -47.5%.
Turning to `CC(=O)c1ccc(OCC(=O)NCc2ccc(F)cc2)cc1`, the “hERG current change (%, negative = inhibition) at 10uM” value is reported as -11.5%.
To `Cc1ccc(S(=O)(=O)c2ncccc2N)cc1` belongs 12.4%; to `CCCCOc1ccc(NC(=O)CN2CCN(C(=O)OCC)CC2)cc1.Cl`, -28.6%; to `CCN(CC)c1ccc(SS(=O)(=O)O)cc1`, 9.02%.
As to `O=C1CSC(c2cn(-c3ccccc3)nc2-c2cc3ccccc3o2)N1Cc1ccccc1` (centres unmarked), the “hERG current change (%, negative = inhibition) at 10uM” value is reported as -6.82%.
On to `Cc1ccc(-n2c(-c3ccc(Cl)cc3)c[n+]3c2CCC3)cc1.[Br-]`, for which the “hERG current change (%, negative = inhibition) at 10uM” value was -62.4%.
Regarding `CN(C)CCCn1c2c(c(SCC(=O)Nc3ccc4c(c3)OCO4)nc1=O)CCCC2`, the “hERG current change (%, negative = inhibition) at 10uM” value is -39.7%.
For `C#CCOc1nc(Nc2cccc([N+](=O)[O-])c2)nc(OCC#C)n1`, the “hERG current change (%, negative = inhibition) at 10uM” value is -10.1%.
Turning to `COc1cc(/C=N/NC(=O)[C@H](Cc2c[nH]c3ccccc23)NC(=O)OCC(C)C)cc([N+](=O)[O-])c1O`, the “hERG current change (%, negative = inhibition) at 10uM” value came to 10.3%.
